# Several values for one entry are separate records, joined by “and”; a condition that tells them apart may be missing. Identical values can stand only once. Like-named read-outs stand apart in the source and are kept apart here.
# Assays:
# Conditions in all cases: concentration: 1 μM, replicates: in singlicate, n = 1
# MAP4K3 = test system: MAP4K3
# MAP4K4 = test system: MAP4K4
# MAP4K5 = test system: MAP4K5
# MARK1 = test system: MARK1
# MARK2 = test system: MARK2
# MARK3 = test system: MARK3
# MARK4 = test system: MARK4
# MAPKAPK2 = test system: MAPKAPK2
# MAST1 = test system: MAST1
# MAPKAPK5 = test system: MAPKAPK5
# 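Further: KINOMEscan kinase panel screen.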
smiles,measurement,setting,value
NCCNS(=O)(=O)c1ccc(-c2ccnc3[nH]ccc23)cc1 [GSK977617],%Inh,MAP4K3; 1 µM,20% and 0%
same,%Inh,MAP4K4; 1 µM,43% and 25%
same,%Inh,MAP4K5; 1 µM,8% and 0%
same,%Inh,MARK1; 1 µM,18% and 0%
same,%Inh,MARK2; 1 µM,53% and 40%
same,%Inh,MARK3; 1 µM,25% and 4%
same,%Inh,MARK4; 1 µM,36% and 12%
CC(C)(CN)c1nc(-c2ccc(Cl)c(O)c2)c(-c2ccncc2)[nH]1.O=C(O)C(F)(F)F [SB-477794],%Inh,MAP4K4; 1 µM,81% and 83%
same,%Inh,MAP4K5; 1 µM,17% and 26%
same,%Inh,MAPKAPK2; 1 µM,13% and 0%
same,%Inh,MARK1; 1 µM,0% and 4%
same,%Inh,MARK2; 1 µM,0% and 22%
same,%Inh,MARK3; 1 µM,0% and 6%
same,%Inh,MARK4; 1 µM,0% and 13%
same,%Inh,MAST1; 1 µM,0% and 45%
NS(=O)(=O)c1cccc(-c2ccc3ncc(N4CCOCC4)nc3c2)c1 [GSK1535721],%Inh,MAP4K3,0%
same,%Inh,MAP4K4,0%
same,%Inh,MAP4K5,0%
same,%Inh,MAPKAPK2,7%
same,%Inh,MAPKAPK5,0%
same,%Inh,MARK1,0%
same,%Inh,MARK2,11%
same,%Inh,MARK3,0%
same,%Inh,MARK4,0%
same,%Inh,MAST1,0%
Cc1cn2c(=O)cc(N3CCOCC3)nc2n1Cc1cccc(Cl)c1Cl [GSK2334006],%Inh,MAP4K3,5%
same,%Inh,MAP4K4,16%
same,%Inh,MAP4K5,19%
same,%Inh,MAPKAPK2,28%
same,%Inh,MAPKAPK5,0%
same,%Inh,MARK1,0%
same,%Inh,MARK2,0%
same,%Inh,MARK3,2%
same,%Inh,MARK4,0%
same,%Inh,MAST1,0%
Cl.Cl.Cl.Fc1ccc(-c2ncn(C3CCNCC3)c2-c2ccnc(Nc3ccccc3)n2)cc1 [SB-238039],%Inh,MAP4K3; 1 µM,41% and 5%
same,%Inh,MAP4K4; 1 µM,74% and 60%
same,%Inh,MAP4K5; 1 µM,94.1% and 85%
same,%Inh,MAPKAPK2; 1 µM,2% and 33%
same,%Inh,MAPKAPK5; 1 µM,0% and 9%
same,%Inh,MARK1; 1 µM,13% and 10%
same,%Inh,MARK2; 1 µM,43% and 42%
same,%Inh,MARK3; 1 µM,10% and 0%
same,%Inh,MARK4; 1 µM,27% and 11%
same,%Inh,MAST1; 1 µM,52% and 37%
Cn1ccc2ncnc(Oc3ccc(NC(=O)Nc4ccncc4)c(Cl)c3)c21,%Inh,MAP4K3,0%
same,%Inh,MAP4K4,0%
same,%Inh,MAP4K5,0%
same,%Inh,MAPKAPK2,0%
same,%Inh,MAPKAPK5,0%
same,%Inh,MARK1,0%
same,%Inh,MARK2,11%
same,%Inh,MARK3,2%
same,%Inh,MARK4,0%
same,%Inh,MAST1,2%
COc1ccc(Nc2ncc(C#N)c(Nc3ccccc3C(N)=O)n2)cc1N1CCN(C)CC1.Cl [GSK1558669],%Inh,MAP4K3,99.8%
same,%Inh,MAP4K4,96.8%
same,%Inh,MAP4K5,99.3%
same,%Inh,MAPKAPK2,0%
same,%Inh,MAPKAPK5,0%
same,%Inh,MARK1,99.3%
same,%Inh,MARK2,99.9%
same,%Inh,MARK3,89%
same,%Inh,MARK4,98.7%
same,%Inh,MAST1,91.8%
O=C(Nc1n[nH]c2cc(-c3cccc(F)c3)ccc12)C1CC1 [SB-735464],%Inh,MAP4K3,0%
same,%Inh,MAP4K4,42%
same,%Inh,MAP4K5,6%
same,%Inh,MAPKAPK2,0%
same,%Inh,MAPKAPK5,21%
same,%Inh,MARK1,9%
same,%Inh,MARK2,25%
same,%Inh,MARK3,0%
same,%Inh,MARK4,5%
same,%Inh,MAST1,34%
Cc1nnc(-c2ccc(C)c(-c3ccc(C(=O)Nc4ccc(NS(C)(=O)=O)cc4)cc3)c2)o1 [GW702865],%Inh,MAP4K3,0%
same,%Inh,MAP4K4,0%
same,%Inh,MAP4K5,0%
same,%Inh,MAPKAPK2,11%
same,%Inh,MAPKAPK5,0%
same,%Inh,MARK1,0%
same,%Inh,MARK2,0%
same,%Inh,MARK3,0%
same,%Inh,MARK4,10%
same,%Inh,MAST1,21%
O=C(NCCCN1CCOCC1)c1cccc(Nc2nccc(Nc3ccc(Oc4ccccc4)cc3)n2)c1 [GW663929],%Inh,MAP4K3,0%
same,%Inh,MAP4K4,6%
same,%Inh,MAP4K5,0%
same,%Inh,MAPKAPK2,0%
same,%Inh,MAPKAPK5,0%
same,%Inh,MARK1,0%
same,%Inh,MARK2,19%
same,%Inh,MARK3,8%
same,%Inh,MARK4,0%
same,%Inh,MAST1,0%
O=C(c1ccc(-c2cc(-c3c[nH]nc3-c3ccccn3)ccn2)cc1)N1CCOCC1 [GW812171],%Inh,MAP4K3,0%
same,%Inh,MAP4K4,0%
same,%Inh,MAP4K5,0%
same,%Inh,MAPKAPK2,0%
same,%Inh,MAPKAPK5,0%
same,%Inh,MARK1,5%
same,%Inh,MARK2,21%
same,%Inh,MARK3,17%
same,%Inh,MARK4,11%
same,%Inh,MAST1,18%
Fc1ccc(-c2ncn(CCCN3CCOCC3)c2-c2ccccn2)cc1 [SB-211742],%Inh,MAP4K3,0%
same,%Inh,MAP4K4,2%
same,%Inh,MAP4K5,0%
same,%Inh,MAPKAPK2,0%
same,%Inh,MAPKAPK5,0%
same,%Inh,MARK1,0%
same,%Inh,MARK2,0%
same,%Inh,MARK3,30%
same,%Inh,MARK4,24%
same,%Inh,MAST1,18%
CCCCCc1nc2c(N)ncnc2n1CCCCC [SKF-97255],%Inh,MAP4K3,2%
same,%Inh,MAP4K4,0%
same,%Inh,MAP4K5,0%
same,%Inh,MAPKAPK2,0%
same,%Inh,MAPKAPK5,0%
same,%Inh,MARK1,24%
same,%Inh,MARK2,0%
same,%Inh,MARK3,20%
same,%Inh,MARK4,31%
same,%Inh,MAST1,25%
COc1cc2c(cc1OCCN1CCN(C)CC1)ncc1c3ccc(C#N)cc3[nH]c21,%Inh,MAP4K3,12%
same,%Inh,MAP4K4,59%
same,%Inh,MAP4K5,22%
same,%Inh,MAPKAPK2,0%
same,%Inh,MAPKAPK5,0%
same,%Inh,MARK1,7%
same,%Inh,MARK2,29%
same,%Inh,MARK3,0%
same,%Inh,MARK4,0%
same,%Inh,MAST1,97.2%
CN(C(=O)c1ccc(-c2cc(-c3c[nH]nc3-c3ccccn3)ccn2)cc1)C1CCOCC1 [GW810083],%Inh,MAP4K3,0%
same,%Inh,MAP4K4,9%
same,%Inh,MAP4K5,0%
same,%Inh,MAPKAPK2,0%
same,%Inh,MAPKAPK5,0%
same,%Inh,MARK1,9%
same,%Inh,MARK2,36%
same,%Inh,MARK3,0%
same,%Inh,MARK4,30%
same,%Inh,MAST1,38%
O=c1cc(N2CCOCC2)nc2n(Cc3cccc(C(F)(F)F)c3)ccn12 [GSK2297543],%Inh,MAP4K3,0%
same,%Inh,MAP4K4,0%
same,%Inh,MAP4K5,0%
same,%Inh,MAPKAPK2,0%
same,%Inh,MAPKAPK5,0%
same,%Inh,MARK1,1%
same,%Inh,MARK2,0%
same,%Inh,MARK3,0%
same,%Inh,MARK4,12%
same,%Inh,MAST1,9%
O=c1cc(N2CCOCC2)nc2n(Cc3cccc(F)c3)ccn12 [GSK2297430],%Inh,MAP4K3,11%
same,%Inh,MAP4K4,9%
same,%Inh,MAP4K5,4%
same,%Inh,MAPKAPK2,12%
same,%Inh,MAPKAPK5,0%
same,%Inh,MARK1,0%
same,%Inh,MARK2,0%
same,%Inh,MARK3,0%
same,%Inh,MARK4,10%
same,%Inh,MAST1,0%
Cc1nnc(-c2ccc3ncc(-c4ccc(S(C)=O)cc4)n3c2)o1 (centres unmarked),%Inh,MAP4K3,0%
same,%Inh,MAP4K4,0%
same,%Inh,MAP4K5,0%
same,%Inh,MAPKAPK2,22%
same,%Inh,MAPKAPK5,5%
same,%Inh,MARK1,0%
same,%Inh,MARK2,20%
same,%Inh,MARK3,0%
same,%Inh,MARK4,0%
same,%Inh,MAST1,34%
Cc1cccc(Cn2ccn3c(=O)cc(N4CCOCC4)nc23)c1 [GSK2297542],%Inh,MAP4K3,0%
same,%Inh,MAP4K4,4%
same,%Inh,MAP4K5,0%
same,%Inh,MAPKAPK2,14%
same,%Inh,MAPKAPK5,0%
same,%Inh,MARK1,7%
same,%Inh,MARK2,11%
same,%Inh,MARK3,0%
same,%Inh,MARK4,10%
same,%Inh,MAST1,0%

# — paper PMC5540273 (PLoS ONE, 2017)
